# Rows were chosen to be rich in hits. Some 2.1% of all compounds tested hit in one or more screens of this group.
# MsrA inh = bovine MsrA enzyme inhibitors, primary screen, biochemical, absorbance, HTS; Methionine sulfoxide reductase A (Bos taurus); purified bovine MsrA, absorbance read-out; inhibition, % at 15.5 µM; 0.75% of 360,000 active; in the data active means inhibition above about 4.5%;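 further: 0% = vehicle wells with enzyme and 100% = reference inhibitor wells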
# ABCB6 inh 2 = ABCB6 transporter inhibitors, primary screen, K562-ABCB6 cells, flow cytometry, MLPCN library. K562-ABCB6 porphyrin accumulation, 1 h; stronger effect = lower value. ATP-binding cassette sub-family B member 6 (Homo sapiens), Q9NP58. fluorescence ratio to DMSO, % at 10 µM. 0.19% of 360,000 active;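 active means fluorescence ratio to DMSO below 75%, the collection mean minus 3 SD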;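 further: signal is porphyrin accumulated inside mitochondria; 100% equals median channel fluorescence of DMSO control wells; lower ratio means ABCB6 inhibition with less porphyrin fluorescence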
# Target sequence (Q9NP58 whole entry, looked up): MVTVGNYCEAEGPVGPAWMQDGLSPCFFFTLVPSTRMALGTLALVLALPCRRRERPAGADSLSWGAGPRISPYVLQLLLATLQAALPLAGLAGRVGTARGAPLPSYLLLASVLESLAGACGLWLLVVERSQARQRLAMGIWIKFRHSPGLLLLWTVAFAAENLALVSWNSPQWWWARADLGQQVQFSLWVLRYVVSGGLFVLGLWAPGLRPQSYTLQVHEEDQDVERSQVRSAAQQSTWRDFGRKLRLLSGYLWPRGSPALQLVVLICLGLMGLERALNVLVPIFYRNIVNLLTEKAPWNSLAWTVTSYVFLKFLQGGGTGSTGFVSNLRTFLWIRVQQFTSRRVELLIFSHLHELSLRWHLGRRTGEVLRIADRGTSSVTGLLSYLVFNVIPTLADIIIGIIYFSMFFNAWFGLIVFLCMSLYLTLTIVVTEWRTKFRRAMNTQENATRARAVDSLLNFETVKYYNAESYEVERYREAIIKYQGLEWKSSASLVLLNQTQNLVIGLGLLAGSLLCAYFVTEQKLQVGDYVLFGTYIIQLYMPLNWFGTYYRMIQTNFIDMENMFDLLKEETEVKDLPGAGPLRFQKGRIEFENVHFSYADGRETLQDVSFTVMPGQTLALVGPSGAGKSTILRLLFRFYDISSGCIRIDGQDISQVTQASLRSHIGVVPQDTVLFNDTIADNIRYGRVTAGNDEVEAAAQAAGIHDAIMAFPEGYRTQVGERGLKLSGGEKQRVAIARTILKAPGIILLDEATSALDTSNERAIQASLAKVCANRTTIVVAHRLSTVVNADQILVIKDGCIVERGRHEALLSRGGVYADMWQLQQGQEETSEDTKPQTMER
# MsrA act = bovine MsrA enzyme activators, primary screen, biochemical, absorbance, HTS | AID 602163, 2012 | 0.3% of 360,000 active | activation, % at 10.6 µM | Methionine sulfoxide reductase A (Bos taurus) | purified bovine MsrA, absorbance read-out; in the data active means activation above about 7.5%;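 further: 0% = vehicle and 100% = reference activator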
# SMARCA2 act = SMARCA2 (BRM) function activators, primary screen, cell-based, luminescence, high throughput | MG213 cells, MMTV-luciferase reporter, dexamethasone, overnight | 1% of 370,000 active | AID 652017, 2013 | activation, % at 9.1 µM; in the data active means activation above about 7.8%;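 further: 0% = vehicle wells and 100% = reference activator wells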
# SMARCA2 conf = SMARCA2 (BRM) function activators, confirmation, cell-based, luminescence, triplicate. shares compounds with SMARCA2 act. MG213 cells, MMTV-luciferase with dexamethasone, overnight; MG213 cells expressing E1A, Rb sequestered; DMSO wells 0%, reference activator 100%. activation, % at 9.1 µM. 30% of 3,500 active;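 active means activation above its plate's cutoff, the mean activation of tested wells plus 3 SD, cut at about 7.9% in these data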
# GAL4-VP16 Luc = GAL4-VP16 luciferase reporter activation, counter-screen for SMARCA2 (BRM) activator project, cell-based, pG5luc, luminescence, high throughput; shares compounds with SMARCA2 act; HEK293 GAL4-VP16 pG5luc reporter; scaled: DMSO wells 0%, SAHA wells 100%; activation, % at 9.1 µM; 41% of 3,500 active; AID 686939, 2013;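 active means activation above the solvent-only control well mean plus 3 SD, averaged across control plates, cut at about 5.2% in these data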
# * marks the source's active call; other numbers are inactive results; / = no result shown.
SMILES,MsrA inh,ABCB6 inh 2,MsrA act,SMARCA2 act,SMARCA2 conf,GAL4-VP16 Luc
Brc1cccc(Nc2nc(-c3cccnc3)cs2)c1,1,98,-2,8.6*,7,6.0*
O=C(c1cc(-c2ccc(Cl)cc2Cl)on1)N1CCCC1,0,100,-3,0,/,/
COc1ccccc1-c1nn2c(-c3ccco3)nnc2s1,1,100,-2,15*,26*,10*
O=C(NCCc1ccc2c(c1)OCO2)c1cc(-c2ccccc2)c(N2CCOCC2)s1,/,/,/,-3,/,/
O=C(NC(=S)NCc1ccccc1)c1ccccc1F,1,96,-12,-3,/,/
COC(=O)c1ccccc1SC(CC(=O)c1ccccc1)c1ccc(F)cc1 (stereo not drawn),0,99,-3,2,/,/
COc1ccccc1C(=O)NC1CCCCN(Cc2ccc(OC(F)(F)F)cc2)C1=O (stereo not drawn),/,/,/,-3,/,/
COC(=O)c1cccc(N2C(=O)C[C@](Sc3ccc(OC)cc3)(C(=O)N3CCOCC3)[C@H]2c2ccc(OC)cc2)c1,/,/,/,-6,/,/
CC(=O)Nc1cccc(C(=O)N/N=C/c2cccc(C)n2)c1,0,98,-1,11*,-5,-1
CCOC(=O)Cn1cc(CN2C(C(=O)OC)CN(CCO)CCS2(=O)=O)nn1 (stereo not drawn),/,/,/,0,/,/
CCNC(=O)C1(C)CCN(C(=O)c2cccc(Cl)c2)C1 (stereo not drawn),1,98,-3,-3,/,/
Cc1noc(NS(=O)(=O)c2ccc(N/C=C\C(=O)c3ccc(Br)cc3)cc2)c1C,3,98,-4,1,/,/
Cc1cccc(NC(=O)CSc2cccc3cccnc23)c1C,0,96,2,-2,/,/
COC(=O)[C@]12C[C@H](CC(=O)NCc3cccc4ccccc34)C(=O)N(CCC3=CCCCC3)C1=C[C@H](C(C)C)O[C@@H]2C1CC1,/,/,/,-3,/,/
Cn1cnc([N+](=O)[O-])c1Sc1ncn[nH]1,1,96,-2,8.3*,1,0
CCC(=O)Nc1cccc(NC(=S)NC(=O)c2cccs2)c1,0,96,-5,11*,4,9.4*
CCOC(=O)Cc1nc(N2CCN(CCN)CC2)c2c(C)c(C(=O)OCC)sc2n1,/,/,/,-2,/,/
CCN(C(=O)c1cc2c(=O)n3ccccc3nc2n1C)C1CCCCC1,3,94,-5,1,/,/
O=C1Nc2ccccc2S/C1=C/c1cccs1,0,92,-2,10*,5,1
C=CCNc1ccc2c(c1)OC[C@@H](CC(C)C)NS2(=O)=O,0,/,/,-4,/,/
Fc1ccccc1COc1ccc(-c2nnn(Cc3ccccc3F)n2)cc1,-1,85,3,3,/,/
COc1ccc(-c2cc3ccc(O)cc3oc2=O)cc1OC,3,88,-4,8.5*,6,3
CCCc1ccc(OCc2ccc(C(=O)N3CCSCC3)o2)cc1,0,97,-9,8.3*,4,7.4*
CCc1cccc(CC)c1NC(=O)C(CC)Sc1nc2ccncc2[nH]1 (stereo not drawn),0,100,-5,8.3*,0,1
O=C(/C=C/Nc1ccc(F)c(Cl)c1)c1ccccc1,-1,106,-2,9.3*,7,13*
SMILES,MsrA inh,ABCB6 inh 2,MsrA act,SMARCA2 act,SMARCA2 conf,GAL4-VP16 Luc
C/C(=N\Nc1ccccn1)c1cccs1,2,97,-3,10.0*,11*,6.4*
CC(=O)C1CCC2C3CC=C4CC(SC(=N)N)CCC4(C)C3CCC12C (stereo not drawn),-1,90,-3,10*,-6,1
CC(=O)c1cccc(N/C=C\C(=O)c2ccc(C)cc2)c1,1,98,-7,10*,9.6*,9.8*
O=C1C(=Cc2cccs2)CCc2ccccc21,2,/,/,10*,8.2*,7.0*
O=C(c1ccc(-c2ccc(Cl)cc2Cl)o1)N1CCOCC1,2,99,-4,1,/,/
COc1cccc(NC(=O)Nc2nc3ncccn3c2-c2ccc(F)c(F)c2)c1,/,/,/,0,/,/
O=C(CNC(=O)c1ccccc1Cl)c1ccccc1,-1,103,0,5,/,/
C=CCOc1ccc2oc(=O)cc(C)c2c1,1,97,-5,10*,-2,0
CC(C)C(=O)N1CC[C@H]2[C@H](CCCN2Cc2cc(F)cc(F)c2)C1,/,/,/,0,/,/
COc1ccc([C@H]2CC(=O)C[C@@H](CCn3cc(-c4ccccc4)nn3)O2)cc1,0,128,-2,0,/,/
COc1ccccc1NC(CC(=O)c1ccccc1)C(=O)OCC(=O)c1ccc(F)cc1 (stereo not drawn),1,100,-6,10.0*,8.6*,15*
COCCNC(=O)C1(C)CCCN(C(=O)c2ccccc2OC(F)(F)F)C1 (stereo not drawn),0,96,-1,3,/,/
O=S(=O)(c1ccccc1)N(Cc1ccccn1)Cc1ccccn1,-1,98,-7,-2,/,/
NC(=O)c1ccc(N=Cc2ccc([N+](=O)[O-])s2)cc1,1,99,5,8.9*,-13,5
CN1/C(=C\C(=O)c2cccnc2)Sc2ccccc21,1,159,-7,13*,6,9.1*
CCS(=O)(=O)c1c([N+](=O)[O-])ncn1C,0,102,-4,15*,12*,2
COC(=O)c1sc(-c2ccc(Cl)cc2)cc1NC(=O)COCC(=O)O,3,95,-4,0,/,/
O=C(O)c1ccccc1C(=O)NNc1cccc(Cl)n1,0,98,-5,8.6*,-1,4
CC(Sc1nnc(NC2CCCCC2)s1)C(=O)Nc1ccc2c(c1)C(=O)c1ccccc1C2=O (stereo not drawn),1,105,1,10.0*,3,12*
COc1ccccc1OCCNC(=O)c1ccc(C(C)(C)C)cc1,-1,101,-1,8.2*,7,5
CCOC(=O)c1sc(=NC(=O)c2ccc(Cl)s2)n(C)c1C,2,91,-7,-1,/,/
Cc1ccccc1C(=O)NC1CCCCN(Cc2cccc(Cl)c2)C1=O (stereo not drawn),/,/,/,-2,/,/
CCN(CC)S(=O)(=O)c1cc(C(=O)OCC(=O)NC2CCCc3ccccc32)ccc1C (stereo not drawn),0,98,4,11*,-3,-1
O=C1CC(c2cccs2)Sc2nc3ccccc3n21 (stereo not drawn),-1,106,0,7,/,/
CN(CC(=O)Nc1ccccc1Br)C(=O)c1ccc(-c2ccc(Cl)cc2)o1,0,110,-11,8.9*,-2,2
